# Experimental data published in PubChem BioAssay (NCI).
# The panel holds about 83,000 compounds, 20% with a hit somewhere; the sample as a whole holds those more often.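 The endpoint reported here, percent growth, reads 100 for growth as untreated, 0 for no net growth and -100 for all cells dead.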 The source made the active and inactive calls. The calls were made as follows: active = growth percent below 10; inactive = the rest.
# Test system: DU-145 prostate
# Test: NCI-60 one-dose screen, 48 h (100 = growth as untreated, 0 = no growth, -100 = all killed)
# Details: 10 µM unless noted
row,Compound,growth
1,O=C1C=Cc2ncccc2C1=O,78.9% (inactive)
2,COc1cc2c(cc1OC)C(=O)/C(=C/c1cc(-c3ccc4c(c3)OCO4)n[nH]1)C2,1.19% (active)
3,CCN(CC)CCCCCCNc1ccnc2cc(Cl)ccc12,92.8% (inactive)
4,COC(c1ccccc1)(c1ccccc1)c1ccccc1,108% (inactive)
5,CC(CNc1nc(Nc2ccc(Cl)c(Cl)c2)nc(C(Cl)(Cl)Cl)n1)N(C)C (stereo not given),5.37% (active)
6,COc1cccc2c1C(=O)c1c(O)c3c(c(O)c1C2=O)C[C@@](O)(C(=O)CO)C[C@@H]3OC1C[C@H](N)[C@H](O)[C@H](C)O1 (stereo not given in full),3.11% (active)
7,NC(=O)[C@@H]1CC2CCC1C2 (stereo not given in full),50.4% (inactive)
8,COc1cc2[nH]c(C(=O)c3cc(OC)c(OC)c(OC)c3)c(N)c2cc1C#CCO,12.2% (inactive)
9,CN(C)c1ccc(N=C2C=CC(=O)C=C2)cc1,112% (inactive)
10,COc1ccc(C(=O)c2cc(OC)c(OC)c(OC)c2)cc1/C=C/C(=O)c1cc(OC)c(OC)c(OC)c1,83.4% (inactive)
11,Nc1c(C(=O)Nc2cccc(Br)c2)sc2nc3c(cc12)C(=O)CCC3,1.18% (active)
12,O=C1NC(=Nc2ccc(S(=O)(=O)Nc3nccs3)cc2)S/C1=C\c1coc2ccccc2c1=O,121% (inactive)
13,COc1ccc(C(=O)/C=C/c2cc(-c3cc(OC)c(OC)c(OC)c3)n[nH]2)cc1OC,1.8% (active)
14,COc1cc2[nH]c(C(=O)c3cc(OC)c(OC)c(OC)c3)c(N)c2cc1C#CC1CC1,28.9% (inactive)
15,O=C(NC1=CC(=O)c2ccccc2C1=O)c1ccccc1,63.4% (inactive)
